Measurements: PubChem BioAssay (Tox21)
Records with an inconclusive call do not appear. Entries that show only a call come without a potency. The source made the active and inactive calls. The call rests on the fitted dose curve; in most records, active means well fitted cell-killing curve with a large enough effect in the repeat runs; inconclusive means weak or mixed curves; inactive means no such curve, though single readings can be large or run the other way.

Experiment: qHTS assay to identify small molecule agonists of the peroxisome proliferator-activated receptor delta (PPARd) signaling pathway - cell viability counter screen (AID 743211); further: nearly all actives have a fitted effect of over 55% in size
Conditions: PPARd-bla HEK293H viability, CellTiter-Glo luminescence, 17 h; series mostly up to 62.6 µM
Text: U.S. Tox21 Program National Center for Advancing Translational Sciences [NCATS] NIH Chemical Genomics Center [NCGC] U.S. Environmental Protection Agency [EPA] National Institutes of Environmental Health Sciences [NIEHS] National Toxicology Program [NTP] U.S. Food and Drug Administration [FDA] Tox21 Assay Overview: The peroxisome proliferator-activated receptors (PPARs) are lipid-activated transcription factors of the nuclear receptor superfamily with three distinct subtypes namely PPAR alpha, PPAR delta (PPARd) and PPAR gamma. All these subtypes heterodimerizes with Retinoid X receptor (RXR) and have different physiological functions. […] To identify the compounds that activate PPAR-delta signaling, GeneBLAzer PPAR delta UAS-bla HEK293H cell line (Invitrogen, Carlsbad, CA, USA) containing a beta-lactamase reporter gene under the control of an Upstream Activator Sequence (UAS) was used to screen the Tox21 compound library. The cytotoxicity of the Tox21 compound library against the PPARd-bla cell line was tested in parallel by measuring the cell viability using CellTiter-Glo assay (Promega, Madison, WI) in the same wells.
Tox21 Assay Protocol Summary: PPARd-bla cells were dispensed at 3000 cells/6uL/well in 1536-well black wall/clear bottom plates using a Multidrop Combi (Thermo Fisher Scientific, Waltham, MA) dispenser. After the assay plates were incubated at 37 C and 5% CO2 for 5 h, 23 nL of compounds dissolved in DMSO, positive controls or DMSO only was transferred to the assay plate by a Pintool station (Kalypsys, San Diego, CA). The assay plates were incubated at 37C for 17 h. After 1 uL of LiveBLAzerTM B/G FRET substrate was added using a Bioraptr Flying Reagent Dispenser (FRD) workstation (Beckman Coulter, Indianapolis, IN, USA), the plates were incubated at room temperature for 2 h, and fluorescence intensity was measured by an Envision plate reader (PerkinElmer, Shelton, CT). For cell viability readout that measures cytotoxicity, 3 ul/well of CellTiter-Glo reagent was added into the assay plates using a Bioraptr FRD. After 30 min incubation at room temperature, the luminescence intensity in the plates was measured using a ViewLux plate reader (PerkinElmer).
Potency means the concentration at half of the fitted maximal effect.

Compound	Potency
CC=C(Cl)Cl	inactive
CCCCN1CCCC1C(=O)Nc1c(C)cc(C)cc1C (stereo not given)	inactive
CCOC(=O)c1ccc(O)c(O)c1	inactive
O=c1cc(-c2ccccc2)oc2cc(O)cc(O)c12	inactive
O=C1Cc2cc(Cl)ccc2N1	inactive
C[C@H]1C[C@H](O)c2ccsc2S1(=O)=O	inactive
CC1(C)[C@H](C(=O)O)N2C(=O)C[C@H]2S1(=O)=O	inactive
CCCCCCCC/C=C\CCCCCCCCCCCC(=O)O	inactive
CCCCCC[C@@H](O)C/C=C\CCCCCCCC(=O)OCC(O)CO (stereo not given in full)	inactive
CCc1ccccc1	inactive
O=C(/C=C/c1ccccc1)OCCc1ccccc1	inactive
CC1(C)S[C@@H]2[C@H](NC(=O)C(c3ccccc3)S(=O)(=O)O)C(=O)N2[C@H]1C(=O)O (stereo not given in full)	inactive
CCOc1ccc(Cc2nccc3cc(OCC)c(OCC)cc23)cc1OCC	inactive
CC1(CN2CCC(n3c(=O)[nH]c4ccccc43)CC2)OCc2ccccc2-n2cccc21 (stereo not given)	33.5 µM (active)
CC(=O)OCC[N+](C)(C)C	inactive
CC(=O)[C@H]1[C@H](C#N)C[C@H]2[C@@H]3CC=C4C[C@@H](O)CC[C@]4(C)[C@H]3CC[C@@]21C	inactive
CCOc1cccc(-n2cc(C(=O)N3CCN(c4cc(C(=O)O)c5ccccc5c4)CC3)nc2-c2ccc(C)cc2)c1	37.1 µM (active)
CCOC(=O)OC(C)OC(=O)[C@@H]1N2C(=O)[C@@H](NC(=O)[C@H](N)c3ccccc3)[C@H]2SC1(C)C (stereo not given in full)	inactive
CC1=C(CC=O)C(C)(C)CCC1	inactive
O=C(Cn1ccnc1[N+](=O)[O-])NCCO	inactive

Compound	Potency
COc1ccccc1N1CCN(CCCCNC(=O)c2ccc(-c3ccc(C(C)=O)cc3)cc2)CC1	inactive
O=C(OC(=O)c1ccccc1)c1ccccc1	inactive
CC(=O)OCCN(CCOC(C)=O)c1ccc(N=Nc2ccc([N+](=O)[O-])cc2C#N)cc1	inactive
CC[N+](CC)(CCNC(=O)C(=O)NCC[N+](CC)(CC)Cc1ccccc1Cl)Cc1ccccc1Cl	inactive
CN1CCCC(CC2c3ccccc3Sc3ccccc32)C1 (stereo not given)	29.8 µM (active)
O[C@@H]1CO[C@H]2[C@@H]1OC[C@@H]2O	inactive
Cc1c(C)c2c(c(C)c1OC(=O)CCC(=O)OCCO)CC[C@@](C)(CCC[C@H](C)CCC[C@H](C)CCCC(C)C)O2	33.5 µM (active)
Oc1cccc(Nc2ccccc2)c1	inactive
CN1CC(=O)N2[C@H](c3ccc4c(c3)OCO4)c3[nH]c4ccccc4c3C[C@@H]2C1=O	inactive
O=C(/C=C/c1ccc(O)c(O)c1)O[C@@H]1C[C@@](OC(=O)/C=C/c2ccc(O)c(O)c2)(C(=O)O)C[C@@H](O)[C@@H]1O	inactive
O=C(CCc1ccc(O)cc1)c1c(O)cc(O)cc1O	inactive
CC(=O)c1ccc([N+](=O)[O-])cc1	inactive
OC(CCN1CCCC1)(c1ccccc1)C1CCCCC1 (stereo not given)	inactive
C=C(C)C(=O)OCCOCCOC(=O)C(=C)C	inactive
C=C(C)C(=O)OCCCCCCCCCCCCC	inactive
CC(=O)NC1(c2cccc(F)c2)CCN(CC[C@@]2(c3ccc(Cl)c(Cl)c3)CN(c3ccccc3)C(=O)CO2)CC1	13.8 µM (active)
O=C1c2ccccc2C(=O)C1c1nc2ccccc2c(Br)c1O	inactive
CC(=O)Nc1ccc(C)cc1C	inactive
O=C1c2ccccc2C(=O)C1c1ccc(Br)cc1	inactive
CC(C)(C)CC(=O)OCC(=O)[C@@]1(O)CC[C@H]2[C@@H]3CCC4=CC(=O)C=C[C@]4(C)[C@H]3[C@@H](O)C[C@@]21C	inactive
